Data: PubChem BioAssay (Tox21)
Inconclusive results are not listed. Active and inactive are the calls of the source. Calls follow the shape of the full dose curve.

Molecular target: D(2) dopamine receptor (Homo sapiens) (UniProt P14416)
Assay: Dopamine D2 receptor (DRD2) small molecule agonists, cell-based qHTS assay (AID 1963594); also: nearly all actives have a fitted effect of over 35% in size
Details: HEK293-DRD2 cAMP HTRF, agonist mode, 30 min; series mostly up to 92.4 µM; activation: at the top concentration
From the text: National Center for Advancing Translational Sciences [NCATS]
Division of Preclinical Innovation [DPI]
U.S. Environmental Protection Agency [EPA]
National Institutes of Environmental Health Sciences [NIEHS]
National Toxicology Program [NTP]
U.S. Food and Drug Administration [FDA]
DRD2 is the D2 subtype of the dopamine receptor, which is coupled to Gi subtype of G protein-coupled receptor. This G protein-coupled receptor inhibits adenylyl cyclase activity. The DRD2-HEK293 cell line stably expressing D2 dopamine receptor can be used for screening agonists and antagonists of interactions between D2 and its ligands. The Hek293-DRD2 cAMP assay is based on HTRF technology. It measures changes of cAMP accumulation in response to Gi coupled GPCR activation or inhibition.
Tox21 Assay Protocol Summary:
DRD2-Hek293 cells were dispensed at 600 cells/3uL/well in 1536-well white plates using a Multidrop Dispenser. After the assay plates were incubated at a 37 C/5% CO2 incubator for 24 h, 1 uL of Ro20-1724 at final concentration of 0.1 mM was transferred to the assay plate by a Flying Reagent Dispenser. Following Ro20-1724 addition, 23 nL of compound dissolved in DMSO, positive controls or DMSO only was added to the assay plates via Wako pintool station. The assay plates were incubated at room temperature for 10 min. Next, 1 uL of NKH477 at 200nM was added into the plates. After the assay plates were incubated at room temperature for an additional 30 min, 2.5 ul/well of cAMP-d2 and 2.5 ul/well of anti-cAMP-cryptate were added respectively into the assay plates using a Flying Reagent Dispenser. The plates were incubated at room temperature for 1 h. The fluorescence intensity in the plates was measured at 340 nm excitation and 665 & 620 nm emission by an Envision plate reader.
% is scaled to controls: 0 for no effect and ±100 for the full control effect.

D(2) dopamine receptor (Homo sapiens), sequence (P14416 whole entry, looked up): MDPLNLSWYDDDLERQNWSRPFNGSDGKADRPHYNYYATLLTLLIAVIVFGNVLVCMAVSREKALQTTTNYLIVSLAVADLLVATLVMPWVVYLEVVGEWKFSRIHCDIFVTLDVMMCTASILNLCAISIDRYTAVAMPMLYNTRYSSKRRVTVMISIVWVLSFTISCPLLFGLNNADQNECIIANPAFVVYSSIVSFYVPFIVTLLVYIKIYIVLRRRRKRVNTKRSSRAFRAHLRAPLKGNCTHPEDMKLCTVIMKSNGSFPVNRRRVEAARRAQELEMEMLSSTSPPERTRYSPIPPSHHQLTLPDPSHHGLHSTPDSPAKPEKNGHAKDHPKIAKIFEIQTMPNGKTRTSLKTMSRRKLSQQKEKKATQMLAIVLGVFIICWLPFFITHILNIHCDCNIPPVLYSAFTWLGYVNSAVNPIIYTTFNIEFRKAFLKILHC

| Structure (SMILES) | activation |
| --- | --- |
| CC(C)=CCC/C(C)=C/C=N/O | -2.19% (inactive) |
| CC(=O)C1CCCCC1=O (stereo not given) | 2.69% (inactive) |
| CC(C)C[P+](C)(CC(C)C)CC(C)C | 0.293% (inactive) |
| CCCCCCCCCCCCCCCCCCOS(=O)(=O)O | 13.7% (inactive) |
| CCN(CCO)CCCC(C)Nc1ccnc2cc(Cl)ccc12 (stereo not given) | 4.56% [at 8.39 µM] (inactive) |
| CCc1nccnc1CC | -2.33% [at 19 µM] (inactive) |
| O=C(CCC1CCN(Cc2ccccc2)CC1)c1ccc2c(c1)NCCCC2 | -29.7% [at 42.5 µM] (inactive) |
| N[C@@H](CSCCCO)C(=O)O | 5.68% [at 19 µM] (inactive) |
| CCc1cccc(CC)c1 | -3.95% (inactive) |
| Cc1oc(-c2ccccc2)nc1CCC(=O)c1ccc(CC2SC(=O)NC2=O)cc1 (stereo not given) | -2.78% [at 42.5 µM] (inactive) |
| CCCCCCCCC(C)=O | 0.374% (inactive) |
| CCCCC(=O)O[C@]1(C(=O)CO)CC[C@H]2[C@@H]3CCC4=CC(=O)CC[C@]4(C)[C@H]3[C@@H](O)C[C@@]21C | -8.23% [at 42.5 µM] (inactive) |
| COc1cc(CNC(=O)CCCC/C=C/C(C)C)ccc1O | -3.66% (inactive) |
| CC[N+]1(CC)CCC(=C(c2ccccc2)c2ccccc2)C1C (stereo not given) | -1.65% [at 42.5 µM] (inactive) |
| COc1cccc(O)c1 | -2.23% (inactive) |
| C=C1C(CCl)(CCl)C2(Cl)C(Cl)C(Cl)C1(Cl)C2(Cl)Cl (stereo not given) | -4.42% (inactive) |
| CCO[Si](CCCCl)(OCC)OCC | 0.427% (inactive) |
| O=C(O)Cc1csc(-c2ccc(Cl)cc2)n1 | 19.8% [at 42.5 µM] (inactive) |
| C/C=C/C(=O)CC | -9.38% [at 19 µM] (inactive) |
| Cc1cc(Br)ccc1NC(=O)CCl | 0.632% (inactive) |

| Structure (SMILES) | activation |
| --- | --- |
| CCCOC(=O)c1ccc(O)cc1 | 3.14% (inactive) |
| O=C1CCCc2c(O)cccc21 | -3.85% [at 42.5 µM] (inactive) |
| CC(C(=O)O)c1ccc2c(c1)Cc1cccnc1O2 (stereo not given) | -18.3% [at 42.5 µM] (inactive) |
| NC(=O)c1ccccc1[N+](=O)[O-] | 0.546% (inactive) |
| C[C@@H]1[C@H](O)[C@@H](C)/C=C/C=C\C=C\C=C\C=C\C=C\C=C\[C@H](O[C@@H]2O[C@H](C)[C@@H](O)[C@H](N)[C@@H]2O)C[C@@H]2O[C@](O)(C[C@@H](O)C[C@@H](O)[C@H](O)CC[C@@H](O)C[C@@H](O)CC(=O)O[C@H]1C)C[C@H](O)[C@H]2C(=O)O (stereo in doubt) | 7.81% (inactive) |
| CC(N)C12CC3CC(CC(C3)C1)C2 (stereo not given) | 0.273% [at 42.5 µM] (inactive) |
| CCCCCCCCCCCCCCCCOP(=O)([O-])OCC[N+](C)(C)C | 3.54% [at 42.5 µM] (inactive) |
| CCCCOC(=O)/C=C\C(=O)OCCCC | -1.67% (inactive) |
| COCCCN1CCC(NC(=O)c2cc(Cl)c(N)c3c2OCC3)CC1 | -10.4% [at 42.5 µM] (inactive) |
| N#CCC(=O)NN | 27.1% [at 42.5 µM] (inactive) |
| CCOC(=O)N1CCC(Nc2ccc(Cl)cc2N)CC1 | 15.9% [at 42.5 µM] (inactive) |
| CCN(CC)c1cccc(C)c1 | 0.0404% (inactive) |
| Cn1c(=O)c2c(ncn2CC(=O)O)n(C)c1=O | 0.713% [at 42.5 µM] (inactive) |
| C1CC(COCC2CO2)CCC1COCC1CO1 (stereo not given) | -7.23% (inactive) |
| CCCC(=O)C(CC)Sc1ccoc1C (stereo not given) | 0.374% (inactive) |
| CC(=O)O[C@@H]1CC2CCC1(C)C2(C)C (stereo not given in full) | 5.9% (inactive) |
| C[C@H]1NCc2cc(-c3ccc4c(=O)c(C(=O)O)cn(C5CC5)c4c3OC(F)F)ccc21 | -2.66% [at 19 µM] (inactive) |
| O=S(O)(O)=S | -2.24% [at 8.39 µM] (inactive) |
| CCN(CC)CCOc1ccccc1C(=O)CCc1ccccc1 | -11.9% [at 42.5 µM] (inactive) |
| O=C(c1ccccc1)c1ccc2n1CCC2C(=O)O (stereo not given) | -0.123% [at 42.5 µM] (inactive) |
